Screening data deposited in PubChem BioAssay by Broad Institute.
C diff growth – C. difficile growth inhibition | hit rate 0.25% among 86,000 | AID 1259249 | Clostridium difficile clinical isolate growth, OD600, 24 h; stronger effect = lower value | growth activity, negative = inhibition, % at 16 µg/mL (by protocol);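 active = mean growth activity at or below -80% and every replicate also at or below -80%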;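 note: 0% = DMSO wells and -100% = levofloxacin 16 µg/mL wells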
Pf Dd2 growth – inhibitors of Plasmodium falciparum Dd2 growth; P. falciparum Dd2 growth, SYBR Green, 72 h; stronger effect = lower value; activity change, % at 10 µM; hit rate 2.3% among 94,000; in the data active = activity change below about -80%
T cruzi growth – inhibitors of T. cruzi proliferation. T. cruzi beta-gal in NIH3T3, GalScreen luminescence, 90 h. hit rate 5.9% among 77,000. AID 624255. inhibition, % at 8.34 µM;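 active = mean inhibition above about 93%, with at least 55% of replicates each passing it, limit read from the data, passing the limit was not always enough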
Numbers without * were called inactive; nt = no result shown; ! = not confirmed by another sample. This is a sample that favours compounds with a hit; in the whole collection about 6.7% have one here.

SMILES	C diff growth	Pf Dd2 growth	T cruzi growth
COc1ccc(S(=O)(=O)Nc2cccc3c2O[C@H](CN(C)Cc2ccc(C(=O)Nc4ccccc4N)cc2)[C@H](C)CN([C@@H](C)CO)C3=O)cc1	2.1	-86.1*	94.6
C[C@@H]1CN([C@H](C)CO)C(=O)c2cccc(NC(=O)CCCCCC(=O)Nc3ccccc3N)c2O[C@H]1CN(C)Cc1ccc(C(F)(F)F)cc1	-10.3	-91.7*	nt
O=C(C[C@H]1C[C@@H]2c3cc(NC(=O)C4CCC4)ccc3O[C@@H]2[C@H](CO)O1)NCc1ccc(-c2ccccc2)cc1	6.3	2.7	38.9
Cc1ccccc1-c1ccc(C2[C@H]3CNC[C@@H]2N3C(=O)Nc2ccc(Cl)cc2)cc1 (some centres not stated)	-97.4*!	13.9	nt
C[C@@H]1CN([C@@H](C)CO)C(=O)c2cccc(NC(=O)CCCCCC(=O)Nc3ccccc3N)c2O[C@H]1CN(C)C(=O)Nc1ccc(C(F)(F)F)cc1	0.3	-83.7*	nt
O=C(C[C@H]1CC[C@H]2[C@@H](COC[C@@H](O)CN2Cc2cccc(C(F)(F)F)c2)O1)NCc1ccccc1	9.5	-4.0	-34.8
C[C@H](CO)N1C[C@H](C)[C@H](CN(C)C(=O)Nc2ccc(-c3ccccc3)cc2)OCc2ccccc2-c2c(n(C)c3ccccc23)C1=O	3.1	-89.2*	nt
C[C@@H](NC(=O)[C@@H]1[C@@H](CO)[C@@H]2Cn3c(cccc3=O)[C@H]1N2Cc1cccnc1)c1ccccc1	-5.0	12.2	-5.0
CCCNC(=O)N1C[C@@H](O)COC[C@H]2O[C@@H](CC(=O)N3CCC(Cc4ccccc4)CC3)CC[C@@H]21	6.8	-40.7	49.7
C[C@@H]1CN([C@@H](C)CO)C(=O)c2cccc(NC(=O)c3nc4ccccc4s3)c2O[C@H]1CN(C)C(=O)Nc1cccc2ccccc12	nt	-94.2*	47.1
C[C@@H]1CN([C@@H](C)CO)C(=O)Cc2cc(NC(=O)NC3CCCCC3)ccc2O[C@H]1CN(C)C(=O)Nc1cccc2ccccc12	-13.7	-91.7*	3.4
C[C@@H]1CN([C@@H](C)CO)C(=O)CCCn2cc(nn2)CO[C@@H]1CN(C)C	-4.2	-20.7	-53.0
Cc1ccc(S(=O)(=O)N(C)C[C@@H]2OCCCC[C@@H](C)Oc3ccc(NC(=O)C4CCCCC4)cc3C(=O)N([C@H](C)CO)C[C@@H]2C)cc1	-0.4	-88.5*	10.6
O=C(Nc1ccccc1)N1CCCCN2[C@H](CO)[C@@H](c3ccc(C#Cc4cccnc4)cc3)[C@@H]2C1	36.2	-23.6	68.4
CC(C)NC(=O)Nc1ccc2c(c1)C(=O)N([C@@H](C)CO)C[C@@H](C)[C@H](CN(C)S(C)(=O)=O)OCCCC[C@@H](C)O2	nt	1.2	-110.1
CCCC#Cc1ccc([C@@H]2[C@H](CO)N3CCCCN(S(=O)(=O)Cc4ccccc4)C[C@@H]23)cc1	-89.7*	-84.0*	82.6
O=C(CCN1CCCCC1)N[C@H]1CC[C@H](CCNS(=O)(=O)c2ccc(F)cc2)O[C@H]1CO	-2.0	24.7	-72.4
O=C(c1ccccc1)N1C[C@@H]2[C@H](c3ccccc31)[C@@H](CO)N2S(=O)(=O)c1ccccc1	6.1	-4.6	16.0
C[C@@H]1CCCCO[C@@H](CN(C)Cc2ccc(Cl)c(Cl)c2)[C@H](C)CN([C@H](C)CO)C(=O)c2cc(NC(=O)Nc3ccccc3)ccc2O1	15.5	-82.6*	72.9
C[C@H](CO)N1C[C@H](C)[C@H](CN(C)C(=O)c2ccncc2)Oc2ncc(C#CC3CCCCC3)cc2C1=O	1.6	-19.8	-80.0
C[C@@H]1CN([C@H](C)CO)C(=O)c2cc(N(C)C)ccc2O[C@@H](C)CCCCO[C@@H]1CN(C)C(=O)Nc1ccc2c(c1)OCO2	-1.5	-47.6	-4.9
COc1ccc(NC(=O)N(C)C[C@H]2OCCCC[C@H](C)Oc3ccc(NC(=O)Nc4cccc5ccccc45)cc3C(=O)N([C@H](C)CO)C[C@H]2C)cc1	2.7	-85.5*	-22.8
CCS(=O)(=O)N1CCCCN2[C@H](CO)[C@H](c3ccc(C#Cc4ccccc4OC)cc3)[C@H]2C1	13.8	-22.0	-0.7
C[C@@H]1CN([C@H](C)CO)S(=O)(=O)c2ccc(C#C[C@@H](C)O)cc2O[C@@H]1CN(C)Cc1ccncc1	-4.1	-34.8	75.5
C[C@@H]1CN([C@H](C)CO)C(=O)c2cc(NC(=O)c3ccncc3)ccc2O[C@@H]1CN(C)Cc1ccc(C(=O)Nc2ccccc2N)cc1	nt	-60.9	105.3
SMILES	C diff growth	Pf Dd2 growth	T cruzi growth
CCCNC(=O)C[C@@H]1CC[C@H]2[C@@H](COC[C@@H](O)CN2C(=O)c2ccccn2)O1	nt	6.9	2.3
C[C@@H]1CN([C@@H](C)CO)C(=O)c2cc(-c3ccncc3)cnc2O[C@H]1CN(C)C(=O)Cc1cccnc1	6.2	33.4	104.2*
O=C(Nc1ccc(F)cc1)N1C[C@H]2[C@@H](c3ccccc31)[C@H](CO)N2C(=O)c1ccccc1F	11.3	-79.4	85.4
COCC#Cc1ccc2c(c1)O[C@@H](CN(C)S(=O)(=O)c1ccc(C)cc1)[C@@H](C)CN([C@@H](C)CO)S2(=O)=O	4.2	-35.6	76.3
C[C@H](CO)N1C[C@H](C)[C@H](CN(C)Cc2ccncc2)Oc2ncc(C#CCC3CCCC3)cc2C1=O	1.5	-9.2	88.7
COc1ccc(S(=O)(=O)N(C)C[C@@H]2OCCCC[C@@H](C)Oc3ccc(NC(=O)Nc4cccc5ccccc45)cc3C(=O)N([C@@H](C)CO)C[C@@H]2C)cc1	7.8	-83.4*	22.7
C[C@@H]1CN([C@@H](C)CO)C(=O)c2cc(NC(=O)Nc3ccccc3)ccc2O[C@@H](C)CCCCO[C@@H]1CN(C)C(=O)Nc1ccc2c(c1)OCO2	3.3	-49.2	11.4
C/C=C/c1ccc2c(c1)O[C@H](CN(C)C(=O)c1ccc3c(c1)OCO3)[C@@H](C)CN([C@@H](C)CO)S2(=O)=O	-2.5	-42.0	49.7
C[C@@H]1CCCCO[C@H](CN(C)Cc2ccncc2)[C@H](C)CN([C@@H](C)CO)C(=O)c2cc(NS(=O)(=O)c3cccs3)ccc2O1	0.0	-30.1	16.9
N#C[C@H]1[C@@H](c2ccc(C#Cc3ccc(F)cc3)cc2)[C@H](CO)N1C(=O)C1CC1	-15.3	-40.9	93.4
CO[C@H]1CN(C)C(=O)c2ccc(NC(=O)C3CC3)cc2OC[C@H](C)N(C(C)=O)C[C@@H]1C	-6.7	-18.1	nt
C[C@@H]1CCCCO[C@@H](CN(C)Cc2ccc3c(c2)OCO3)[C@@H](C)CN([C@@H](C)CO)C(=O)c2cc(NC(=O)Cc3ccccc3)ccc2O1	5.7	-54.9	103.0
C[C@@H]1CN([C@@H](C)CO)C(=O)c2cccc(NC(=O)Nc3ccc4c(c3)OCO4)c2O[C@@H]1CN(C)Cc1ccc(C(=O)Nc2ccccc2N)cc1	nt	-92.8*	95.4
O=C1CSC(c2ccccc2)N1c1ccc(-c2ccccc2)cc1 (configuration not stated)	0.9	nt	nt
CN(C)C(=O)C[C@@H]1C[C@H]2c3cc(NC(=O)NC4CCCCC4)ccc3O[C@H]2[C@@H](CO)O1	nt	2.5	-4.6
